High-throughput results: PubChem BioAssay, several laboratories
ADAM10 inh – ADAM10 inhibition, QFRET primary screen; AID 720582; O14672; recombinant ADAM10, EDANS/DABCYL FRET peptide cleavage, 3 h; 370,000 tested, 0.62% active; inhibition, % at 7 µM;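 active means inhibition above a per-campaign cutoff equal to the mean of compounds falling between control-based bounds plus 3 SD, cut at about 20% in these data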;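 further: 0% = DMSO wells while the 100% control is not disclosed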
Target sequence (O14672 214-748 limits assumed): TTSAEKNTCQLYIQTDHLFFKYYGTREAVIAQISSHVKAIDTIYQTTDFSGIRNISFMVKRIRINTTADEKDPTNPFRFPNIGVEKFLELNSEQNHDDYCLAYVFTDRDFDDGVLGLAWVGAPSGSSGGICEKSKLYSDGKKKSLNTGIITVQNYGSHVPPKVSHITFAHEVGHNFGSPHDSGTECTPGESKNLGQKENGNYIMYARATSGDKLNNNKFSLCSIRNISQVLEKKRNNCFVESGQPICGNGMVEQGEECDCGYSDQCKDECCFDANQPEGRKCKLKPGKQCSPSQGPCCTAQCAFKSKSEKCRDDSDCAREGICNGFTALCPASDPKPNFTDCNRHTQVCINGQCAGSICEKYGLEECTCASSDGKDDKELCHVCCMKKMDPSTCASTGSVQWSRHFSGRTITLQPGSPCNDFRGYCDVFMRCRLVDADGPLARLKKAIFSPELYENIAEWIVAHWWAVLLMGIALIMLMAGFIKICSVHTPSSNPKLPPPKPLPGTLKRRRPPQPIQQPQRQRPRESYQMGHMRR
ADAM17 inh – ADAM17 inhibition, QFRET primary screen | 370,000 tested, 0.83% active | P78536 | inhibition, % at 6.95 µM | recombinant ADAM17, EDANS/DABCYL FRET peptide cleavage;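 active means inhibition above the mean of compounds lying between control limits plus 3 SD, set per campaign, cut at about 8.5% in these data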;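 further: 0% = DMSO-only wells as the low control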
FAS-TE inh – FAS thioesterase (human) inhibition | P49327 | recombinant FAS-TE, OMFH fluorogenic substrate, fluorescence endpoint | inhibition, % at 15 µM | 360,000 tested, 0.67% active | AID 602261;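 active means compounds whose normalised, plate-corrected inhibition of enzyme fluorescence in the single-dose primary screen is 50% or more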;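 further: 0% = DMSO with enzyme and 100% = substrate without enzyme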
NR3A LBD binder – modulates the human NR3A ligand-binding domain; AID 1259313; NR3A LBD differential scanning fluorimetry, Tm shift; 0% = protein alone, 100% = glycine-bound protein; Tm shift relative to glycine control, % at 25 µM; 340,000 tested, 2.5% active;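 active means melting temperature shift of at least 10% of the positive control shift, at one fixed dose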
sPLA2-III inh – Blocks human group III sPLA2 activity; QFRET BODIPY PC-A2 liposome hydrolysis, fluorescence; inhibition, % at 12.2 µM; 370,000 tested, 0.56% active; AID 743126;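 active means inhibition above mean plus 3 SD of compounds lying within the high and low control bounds, cut at about 19% in these data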;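 further: 0% = median of test compound wells and 100% = no enzyme DMSO wells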
* = called active by the depositor; i = inactive; . = no result shown. The list is not random: actives were taken first. Their share in the collection is about 4.3%.

SMILES	ADAM10 inh	ADAM17 inh	FAS-TE inh	NR3A LBD binder	sPLA2-III inh
C=CCN1[C@@H](C)COc2cccc(N3CCCC3)c2S1(=O)=O	-6	-1	.	.	-1
Cc1ccc(N(CC(=O)Nc2ccccc2C(=O)NCc2ccco2)S(=O)(=O)c2ccccc2)cc1C	4	-6	28	-1	-19
Cc1cc(C)cc(C(=O)OCCN(C)C2CN(Cc3cn(Cc4ccccc4C(F)(F)F)nn3)S(=O)(=O)C2)c1 (configuration not stated)	3	0	.	.	-12
O=c1c2ccc(Cl)cc2nc2n1CC/C2=C\c1cccc(O)c1	-8	-5	4	23*	-7
CCC[C@H]1[C@@H](OC(=O)Oc2ccc([N+](=O)[O-])cc2)CC[C@@]23CCCN2C(=O)CCC[C@@H]13	-2	-2	.	.	-1
COc1c(Cl)cc(Cl)cc1C(=O)Nc1ccc(C(=O)O)cc1	3	1	-10	1	3
Cn1cccc1-c1cc(C(=O)N/N=C/c2ccccc2Cl)[nH]n1	-2	-5	5	-15	-13
Cc1cc(C)cc(C(=O)OCCN2CCN(C3CN(Cc4cn(Cc5ccccc5F)nn4)S(=O)(=O)C3)CC2)c1 (configuration not stated)	-7	-7	.	.	2
COC(=O)c1cc(S(=O)(=O)Nc2nn(C)c3ccccc23)oc1C	-1	-1	-5	11*	0
COc1ccc(S(=O)(=O)NNC(=O)c2cc3cc4ccccc4nc3s2)cc1	-54	-8	-1	29*	-44
O=C(COc1cc(Cl)c(Cl)cc1Cl)Nc1cccc(O)c1	1	-4	5	18*	-20
CCOC(=O)[C@]12CCCC=C1N(CCCOC)C(=O)[C@@H]2CC(=O)N1CCCCC1	-6	-9	.	.	1
Cc1ccccc1CN1CCNC(=O)C1CC(=O)NCCN1CCCCC1=O (configuration not stated)	-23	-7	-9	11*	-1
CCC(=O)Nc1ccc(/C(C)=N\NC(=O)c2ccc(OC)cc2)cc1	2	1	-13	19*	4
COc1ccccc1CCNC(=O)c1cc(-c2ccncc2)nc2ccc(Br)cc12	-2	-1	8	-30	3
COC(=O)C1=C(C)N(Cc2ccccc2C(F)(F)F)C(=NCc2ccccc2)NC1CCc1ccccc1 (configuration not stated)	7	-3	.	.	6
Cc1ccccc1C(=O)Nc1ccc(C(=O)N/N=C/c2ccc(O)c(Br)c2)cc1	0	4	-2	28*	-4
COc1ccc(-c2cc(NC(=O)Cc3c[nH]c4ccccc34)ccc2Nc2cccnc2)c(OC)c1	10	3	.	.	-62
Cc1cc(C(=O)Nc2ccc(OCc3ccccc3)cc2)c(C)o1	8	-1	25	19*	-10
O=C(Nc1ccc(-c2cn3ccsc3n2)cc1)C1CC1	-8	-2	1	15*	2
Cc1ccc(SC[C@H](Cc2ccccc2)N2CCN(CCc3ccccc3)CCC2=O)cc1	-5	-1	13	19*	-8
CCOc1cc(-c2sc(Nc3cc(C)ccc3OC)n[n+]2-c2ccccc2)ccc1OC	5	-1	-146	13*	5
O=C([C@@H]1C[C@H]1c1ccccc1)N1CC[C@H]2[C@H](CCCN2Cc2ccccc2)C1	-9	-4	.	.	-5
CCn1c2ccccc2c2cc(/C=N/NC(=O)c3cc(O)cc(O)c3)ccc21	-168	-74	11	21*	-32
Cc1cccc(C(=O)N[C@H](C(=O)Nc2cc(S(=O)(=O)N3CCCCC3)ccc2C)C(C)C)c1	-2	0	1	0	0
SMILES	ADAM10 inh	ADAM17 inh	FAS-TE inh	NR3A LBD binder	sPLA2-III inh
O=C(Nc1ccccc1N1CCCCC1)c1cccc(Cl)c1	0	-1	20	4	-2
CN(Cc1ccccc1)S(=O)(=O)c1cccc(C(=O)OCc2ccc(Oc3ccccc3)cc2)c1	-4	-2	.	.	7
CCOC(=O)c1c(NC(=O)c2cc3n(n2)C(C(F)(F)F)CC(c2ccccc2)N3)sc(C)c1C (configuration not stated)	1	2	0	18*	1
CCn1c(=N)c(S(=O)(=O)c2ccc(C)cc2)cc2c(=O)n3ccccc3nc21	-134	-49	.	.	3
COc1cc(NC(=O)c2ccc(-c3cccc(F)c3)o2)ccc1NC(=O)c1ccccc1Cl	2	-3	25	23*	0
Cc1cccc(C2=NN(c3ccc(Br)cc3)[C@@H](C(=O)N3CCOC3=O)[C@@H]2c2ccc(Cl)cc2)c1	.	.	74*	17*	.
CC(=O)c1ccc(NC(=S)N(C)C2CCN(C)CC2)cc1	-1	-4	-6	20*	0
N#CCCN(C(=O)COC(=O)CCc1nc2ccccc2c(=O)[nH]1)c1ccccc1F	-5	0	-3	13*	-5
COc1ccc(/C=C2/CN(Cc3ccc(OC)cc3OC)C3=N[C@H](c4ccccc4)CC(=O)N32)cc1	-4	2	.	.	-10
CCOc1ccc(NC(=O)CN2CC(c3ccccc3)CC2=O)cc1 (configuration not stated)	-4	0	1	-1	-2
Cc1ccc(S(=O)(=O)N(CCC(=O)O)c2ccccc2)cc1	-2	-1	-4	15*	-1
NC(=O)c1ccccc1NC(=O)/C=C/c1c(Cl)cccc1Cl	-5	0	12	-6	1
O=S(=O)(c1ccc(F)cc1)N1CCn2c(nc3ccccc32)C1	4	0	-2	14*	1
CCOCC(=O)Nc1ccc(S(=O)(=O)NCCc2ccccc2)cc1	4	-2	-9	11*	0
Cc1cc(F)ccc1S(=O)(=O)Nc1ccccc1C(=O)Nc1ccccc1-c1nc2ccccc2[nH]1	.	.	39	18*	.
CCOc1cc(/C=N/N=C(/N)c2nonc2N)cc(Br)c1OCc1ccc(Cl)cc1	4	-4	15	-1	-10
CCCC1NC(=O)c2cc3ccccc3cc2-n2c1nc1ccc(C)cc1c2=O (configuration not stated)	-4	4	27	.	5
CN1C(=O)C(CC(=O)Nc2ccc(F)cc2)N(Cc2cccs2)C1=S (configuration not stated)	1	0	45	3	-49
Cn1c(=O)n(C)c2cc([N+](=O)[O-])c(N3CCN(S(=O)(=O)c4ccc5ccccc5c4)CC3)cc21	-4	0	66*	-2	3
O=C(N/N=C\C=C\c1ccco1)c1cc(-c2ccc3ccccc3c2)n[nH]1	1	1	6	15*	0
O=C(Cc1ccc(Cl)cc1)Nc1ccc(-c2cc3ccccc3oc2=O)c(Cl)c1	-250	-94	28	19*	-13
O=C(N/N=C1/SCC(=O)N1Cc1ccco1)c1ccccc1F	7	-1	-5	16*	-1
CC(=O)CC[C@H]1CC[C@]2(CCCN(C(=O)c3ccc4ccccc4n3)C2)O1	0	1	.	.	9
O=C(/C=C/c1ccccc1)NC(=S)Nc1ccccc1	4	4	8	-11	1
CC1=NN(C(N)=S)C(=O)C1N=Nc1ccc(Cl)cc1Cl (configuration not stated)	-5	0	7	11*	0
CN(C(=O)COC(=O)/C=C/c1cccc([N+](=O)[O-])c1)C1CCS(=O)(=O)C1 (configuration not stated)	-2	-3	-2	0	0
